Experimental findings from PubChem BioAssay (NCI) are described below.

Each structure is given as a SMILES string. Where “and” joins values, the source holds several entries; their conditions need not be identical. Identical values can stand only once. Compounds without any hit were thinned out: in the full panel of roughly 83,000, 20% have a hit.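 48-hour exposure, single concentration, 96-well plates; percent growth endpoint where 0 means no net growth. Active: below 10.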 Calls of active or inactive are those of the source.

The experiment concerns MOLT-4 leukemia. In words: NCI-60 one-dose screen, 48 h (100 = growth as untreated, 0 = no growth, -100 = all killed). Particulars: 10 µM unless noted.
On to `CCOc1ccc(Nc2c3ccccc3nc3ccccc23)cc1`, for which the growth is 89.9% (inactive) and -2.2% (active) and -10.9% (active).

With `C[N+](C)(C)CN1C(=O)c2ccccc2C1=O`, the growth was 94.2% (inactive).

Turning to `S=C(S)N1CCCC1`, the growth was 98.7% (inactive) and 107% (inactive).

`O=C1C2=C(C(=O)c3ccccc31)C(O)(S(=O)(=O)O)C(O)(S(=O)(=O)O)C1N=CC=CC21` (centres undefined): the growth was 25.6% (inactive) and 48.2% (inactive).

Take `Cc1cc(O)c2c(c1)C(=O)c1cc(O)cc(O)c1C2=O`: the growth is 101% (inactive) and 85.9% (inactive).

As for `CCN(CC)CCC(CNc1ccnc2cc(Cl)ccc12)c1ccc(OC)cc1` (centres undefined), the growth is 52.3% (inactive) and 52.5% (inactive).

Take `O=[N+]([O-])c1ccc2nc3c4ccccc4c4ccccc4c3nc2c1`: the growth is 89.7% (inactive).

Turning to `COc1cc2nc(N3CCC[C@@H](NC(=O)C4COc5ccccc5O4)C3)nc(N)c2cc1OC` (some centres undefined), the growth was 88% (inactive) and 94.3% (inactive).

In the case of `NC(=S)NN=C1CCC(C2CCCCC2)CC1` (centres undefined), the growth is 81.4% (inactive) and 73.3% (inactive).

Take `CCOC(=O)c1sc(N)nc1-c1ccccc1`: the growth is 96.1% (inactive).

For `Cc1ccc2nc3c(nc2c1)-c1cccc2cccc-3c12`, the growth was 80.1% (inactive).

On to `CCN(CC)CCCC(C)Nc1ccnc2cc(Oc3ccccc3)ccc12` (centres undefined), for which the growth is 65.1% (inactive) and 80.7% (inactive).

In the case of `COc1ccccc1NC(=O)OCC#CCOC(=O)Nc1ccccc1OC`, the growth was 72.4% (inactive).

For `O[C@H](c1cc(C(F)(F)F)nc2c(C(F)(F)F)cccc12)[C@@H]1CCCCN1`, the growth was 32.7% (inactive).
